Results: PubChem BioAssay (NCATS)
Records with an inconclusive call do not appear. The source made the active and inactive calls. Unless noted, the call rests on the fitted dose curve; in most records, active means well fitted curve in the direction sought with a large enough effect; inconclusive means small, poorly fitted or top-dose-only effect, or another doubt; inactive means no such curve, though single readings can be large; an effect the other way counts as inactive or inconclusive.

Columns and labels:
[1] = Validation of Assay for Modulators of Lamin A Splicing (AID 1459; active means well fitted curve in the direction sought with a large enough effect in the signal ratio; the % refers to the signal ratio;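 further: cells exposed to compound for two days before reading; 0% is about no effect; ratio rise marks activators and ratio drop marks inhibitors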)
Summary of the method: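 S3 HeLa stably expressing lamin A-EGFP splicing minigene and DsRed2, 600 cells/well in Opti-MEM with 2% FBS, treated 48 h at 37C; laser-scanning cytometry gives GFP/RFP total intensity ratio; ancitabine positive control, 0.5% DMSO vehicle.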

[2] = qHTS Assay for Lipid Storage Modulators (AID 1519; calls by dose curve; on activity change, negative = inhibition: on the % scale 0 is the no-effect control and ±100 the full control effect); conditions: Drosophila S3 cells, BODIPY lipid droplet/cell ratio, laser cytometry, cells loaded with oleic acid
Summary of the method: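 Cells seeded at 5,000 per well were treated with compounds over a concentration series and loaded with oleic acid (400 uM, as added). Lipid droplet fluorescence (488 nm excitation, 500-530 nm channel) was read by laser-scanning cytometry and normalized to 20 uM Triacsin C.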

[3] = target: DNA repair nuclease/redox regulator APEX1 (Homo sapiens) (UniProt P27695); experiment: qHTS Validation Assay for Inhibitors of the Human Apurinic/apyrimidinic Endonuclease 1 (APE1) (AID 1705;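 further: TAMRA fluorescence gain over two minutes as APE1 cuts a quenched THF abasic duplex; on the % scale 0 is the no-effect control and ±100 the full control effect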)
DNA repair nuclease/redox regulator APEX1 (Homo sapiens), sequence (P27695 whole entry, looked up): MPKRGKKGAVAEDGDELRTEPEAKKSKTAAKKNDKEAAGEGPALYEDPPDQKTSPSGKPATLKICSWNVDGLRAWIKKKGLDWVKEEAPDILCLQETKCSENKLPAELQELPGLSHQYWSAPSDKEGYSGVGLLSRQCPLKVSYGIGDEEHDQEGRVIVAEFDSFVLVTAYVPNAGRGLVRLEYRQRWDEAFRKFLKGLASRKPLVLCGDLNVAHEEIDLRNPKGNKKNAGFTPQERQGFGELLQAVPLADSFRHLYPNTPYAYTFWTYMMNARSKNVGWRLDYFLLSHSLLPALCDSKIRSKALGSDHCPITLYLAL
Summary of the method: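 Fluorogenic double-stranded THF abasic-site substrate (5'-TAMRA/3'-BHQ-2), 50 nM final. Enzyme preincubated with compound 15 min at room temperature, then substrate added. Kinetic fluorescence (ex 525/em 598 nm) read three times at 60 s intervals; activity taken as third-minus-first read difference.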

[4] = Counterscreen for APE1 Inhibitors: Fluorescent Dye Displacement Validation Assay (AID 1707);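 further: plate controls were ThO with dsDNA and no compound for no effect and ThO without dsDNA for full effect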
Summary of the method: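 Counterscreen flags promiscuous DNA binders: compounds displacing ThO from duplex DNA (abasic THF site, 50 nM) reduce 540 nm emission (480 nm excitation). ThO 250 nM final; Tris-HCl pH 7.5 with NaCl, MgCl2 and Tween-20.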

[5] = target: Endonuclease 4 (Escherichia coli (strain K12)) (UniProt P0A6C1); experiment: Counterscreen for APE1 Inhibitors: qHTS Validation Assay for Inhibitors of Endonuclease IV (AID 1708); further: on the % scale 0 is the no-effect control and ±100 the full control effect
Summary of the method: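 Read-out: fluorescence rise (ex 525/em 598 nm) from incision of a TAMRA/BHQ-2 double-stranded THF abasic-site substrate (50 nM), measured kinetically; third-minus-first read difference gave reaction progress. Enzyme 2 nM.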

[6] = qHTS for differential inhibitors of proliferation of Plasmodium falciparum line Dd2 (AID 1882); conditions: Potency: Plasmodium falciparum Dd2 proliferation inhibition;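 further: compound exposure of 72 h on infected erythrocytes; plate controls were DMSO vehicle for no effect and 0.29 µM artemisinin for full effect; nearly all actives have a fitted effect of over 65% in size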
Summary of the method: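 RBC culture, 0.3% parasitemia / 2.5% Hct final; cpd added by pin tool in DMSO; 72 h, 37 C, 5% CO2; lysis buffer + SYBR Green I, o/n RT dark; FI 485/535; norm. to artemisinin 0.29 uM and DMSO.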

[7] = target: ATP-dependent DNA helicase Q1 (Homo sapiens) (UniProt P46063); experiment: qHTS Validation Assay for Inhibitors of RecQ-Like Dna Helicase 1 (RECQ1) (AID 2353);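 further: plate controls were DMSO vehicle for no effect and enzyme-free control for full effect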
ATP-dependent DNA helicase Q1 (Homo sapiens), sequence (P46063 whole entry, looked up): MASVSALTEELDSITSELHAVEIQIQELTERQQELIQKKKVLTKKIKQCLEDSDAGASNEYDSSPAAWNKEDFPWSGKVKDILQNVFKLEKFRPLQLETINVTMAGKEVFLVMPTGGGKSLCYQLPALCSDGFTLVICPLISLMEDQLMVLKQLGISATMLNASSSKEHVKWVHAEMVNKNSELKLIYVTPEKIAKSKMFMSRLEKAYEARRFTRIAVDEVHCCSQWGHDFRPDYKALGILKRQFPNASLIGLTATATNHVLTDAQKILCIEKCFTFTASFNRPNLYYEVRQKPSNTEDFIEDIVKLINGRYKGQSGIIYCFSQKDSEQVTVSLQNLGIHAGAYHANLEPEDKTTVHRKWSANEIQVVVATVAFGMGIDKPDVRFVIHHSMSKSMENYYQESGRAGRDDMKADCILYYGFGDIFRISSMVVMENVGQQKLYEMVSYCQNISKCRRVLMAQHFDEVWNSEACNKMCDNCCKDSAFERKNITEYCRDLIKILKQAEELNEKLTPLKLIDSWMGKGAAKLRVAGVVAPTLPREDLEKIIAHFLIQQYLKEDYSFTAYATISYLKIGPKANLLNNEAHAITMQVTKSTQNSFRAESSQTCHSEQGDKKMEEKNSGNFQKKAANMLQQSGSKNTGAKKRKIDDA
Summary of the method: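 RECQ1T1 50 nM; forked duplex (20 bp + 30-nt ss tails) 200 nM, ATP 2 mM final; pH 8.0, 2 mM MgCl2, 2.5 ug/ml poly(dI-dC); 15 min compound preincubation; discontinuous kinetic read over 2 h at RT.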

[8] = Validation screen for small molecules that induce DNA re-replication in MCF 10A normal breast cells (AID 463097); further: 0% is about no effect; nearly all actives have a fitted effect of over 60% in size
Summary of the method: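 MCF 10A cells exposed to compound 48 hr at 37 C, 5% CO2, then Hoechst-stained 40 min. Laser-scanning imaging of nuclear DNA content (405 nm ex, 500-530 nm em); re-replication scored as rise in nuclei with elevated fluorescence intensity.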

[9] = target: M-phase phosphoprotein 8 (Homo sapiens) (UniProt Q99549); experiment: qHTS Validation Assay for Inhibitors for MPP8 Chromodomain Interactions with Methylated Histone Tails (AID 488949); further: top concentration of the series differs between compounds; on the % scale 0 is the no-effect control and ±100 the full control effect; nearly all actives have a fitted effect of over 55% in size
M-phase phosphoprotein 8 (Homo sapiens), sequence (Q99549 whole entry, looked up): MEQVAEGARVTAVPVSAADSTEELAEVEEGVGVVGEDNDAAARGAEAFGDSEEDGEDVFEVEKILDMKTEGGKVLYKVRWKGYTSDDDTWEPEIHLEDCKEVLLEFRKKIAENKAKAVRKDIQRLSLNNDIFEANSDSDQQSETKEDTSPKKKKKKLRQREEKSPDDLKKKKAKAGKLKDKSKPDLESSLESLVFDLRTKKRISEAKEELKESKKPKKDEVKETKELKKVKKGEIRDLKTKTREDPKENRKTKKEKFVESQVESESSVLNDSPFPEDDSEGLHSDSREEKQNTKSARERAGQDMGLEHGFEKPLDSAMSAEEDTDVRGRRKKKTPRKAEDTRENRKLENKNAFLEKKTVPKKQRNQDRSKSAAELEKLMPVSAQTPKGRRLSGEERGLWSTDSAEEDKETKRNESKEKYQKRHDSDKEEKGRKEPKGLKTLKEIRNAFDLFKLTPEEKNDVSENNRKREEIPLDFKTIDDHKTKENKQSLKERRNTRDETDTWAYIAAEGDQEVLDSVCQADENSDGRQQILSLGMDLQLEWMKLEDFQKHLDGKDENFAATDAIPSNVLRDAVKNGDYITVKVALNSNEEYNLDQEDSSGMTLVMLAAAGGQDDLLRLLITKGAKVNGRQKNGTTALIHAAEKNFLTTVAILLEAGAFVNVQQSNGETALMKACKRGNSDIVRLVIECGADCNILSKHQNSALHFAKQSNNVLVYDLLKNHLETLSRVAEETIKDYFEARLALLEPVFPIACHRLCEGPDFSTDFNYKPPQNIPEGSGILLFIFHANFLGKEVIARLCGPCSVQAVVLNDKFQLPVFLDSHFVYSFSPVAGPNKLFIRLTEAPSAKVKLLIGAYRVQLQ
Summary of the method: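 MPP8 (50 nM) was pre-bound to 50 nM biotinylated H3(1-18)K9me3 peptide in PBS pH 7.4 with 0.01% Tween-20. Compounds were then added for 30 min at room temperature, and complex disruption was read by AlphaScreen with streptavidin donor and nickel-chelate acceptor beads.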

[10] = target: Thyrotropin receptor (Homo sapiens) (UniProt P16473); experiment: qHTS Assay for Antagonists of the Thyroid Stimulating Hormone Receptor (AID 488980); further: 0% is about no effect
Thyrotropin receptor (Homo sapiens), sequence (P16473 whole entry, looked up): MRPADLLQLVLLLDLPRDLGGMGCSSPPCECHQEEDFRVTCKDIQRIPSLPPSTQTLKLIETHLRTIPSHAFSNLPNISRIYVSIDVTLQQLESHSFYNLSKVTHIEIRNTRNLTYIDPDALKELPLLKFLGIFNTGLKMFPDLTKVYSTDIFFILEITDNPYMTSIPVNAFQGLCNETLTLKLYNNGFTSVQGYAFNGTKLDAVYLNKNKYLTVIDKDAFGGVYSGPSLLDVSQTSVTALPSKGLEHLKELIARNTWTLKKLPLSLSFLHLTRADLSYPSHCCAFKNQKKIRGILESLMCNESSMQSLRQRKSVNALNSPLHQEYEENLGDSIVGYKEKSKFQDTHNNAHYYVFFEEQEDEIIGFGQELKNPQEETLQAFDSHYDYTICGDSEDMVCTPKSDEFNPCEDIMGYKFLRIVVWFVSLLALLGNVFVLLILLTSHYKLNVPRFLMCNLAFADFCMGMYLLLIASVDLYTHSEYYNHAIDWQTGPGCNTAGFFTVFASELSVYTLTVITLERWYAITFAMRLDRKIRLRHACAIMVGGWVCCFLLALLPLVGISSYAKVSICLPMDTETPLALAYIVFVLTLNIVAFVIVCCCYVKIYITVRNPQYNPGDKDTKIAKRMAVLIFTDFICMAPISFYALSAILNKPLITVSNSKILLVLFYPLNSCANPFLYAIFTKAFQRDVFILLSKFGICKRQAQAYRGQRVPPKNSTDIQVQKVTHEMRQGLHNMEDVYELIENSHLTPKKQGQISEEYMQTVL
Summary of the method: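 TSHR-transfected HEK293 cells (2000/well) in HEPES-buffered HBSS with 70 uM RO 20-1724 were stimulated with 4 nM TSH (EC80, final) in the presence of compound. cAMP was measured by HTRF competition after lysis and 30 min at RT.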

[11] = target: Galactokinase (Homo sapiens) (UniProt P51570); experiment: qHTS Validation Assay for Inhibitors of Human Galactokinase (GALK) (AID 493189); further: 0% is about no effect
Galactokinase (Homo sapiens), sequence (P51570 whole entry, looked up): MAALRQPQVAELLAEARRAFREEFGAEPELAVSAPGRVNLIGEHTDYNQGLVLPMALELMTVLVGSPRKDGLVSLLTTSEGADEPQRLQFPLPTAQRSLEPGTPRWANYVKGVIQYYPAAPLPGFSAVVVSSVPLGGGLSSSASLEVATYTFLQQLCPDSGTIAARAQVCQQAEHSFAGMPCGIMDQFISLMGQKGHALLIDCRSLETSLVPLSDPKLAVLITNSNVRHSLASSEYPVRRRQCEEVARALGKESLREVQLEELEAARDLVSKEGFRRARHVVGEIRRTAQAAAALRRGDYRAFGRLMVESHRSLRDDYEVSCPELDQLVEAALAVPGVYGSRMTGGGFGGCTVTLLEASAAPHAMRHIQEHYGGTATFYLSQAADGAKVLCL
Summary of the method: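 GALK (5 nM) with 35 uM ATP and 100 uM galactose in HEPES pH 8.0 with MgCl2, NaCl, DTT and BSA. Reaction ran 1 h at room temperature. Residual ATP read by Kinase-Glo Plus luminescence.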

[12] = Validation screen for small molecules that induce DNA re-replication in SW480 colon adenocarcinoma cells (AID 504364); further: 0% is about no effect
Summary of the method: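 Hoechst-stained SW480 nuclei, imaged at 405 nm excitation after 48 hr compound exposure, were counted for elevated DNA content as the re-replication signal.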

[13] = Primary qHTS for inhibitors of nuclear receptor binding SET domain protein 2 (NSD2) in an isogenic RCH-ACV NSD2 p.E1099K mutant (9B) (AID 1645876); further: potency means the concentration at half of the fitted maximal effect; nearly all actives have a fitted effect of over 70% in size
[14] = Primary qHTS for inhibitors of nuclear receptor binding SET domain protein 2 (NSD2) in an RCH-ACV wild type WT cells (2C) (AID 1645877); further: potency means the concentration at half of the fitted maximal effect; nearly all actives have a fitted effect of over 70% in size
[15] = target: Glutathione peroxidase 1 (Homo sapiens) (UniProt P07203); experiment: Primary qHTS Assay for Inhibitors of Recombinant Selenoprotein Glutathione Peroxidase 1 (GPX1) (AID 1845191); further: nearly all actives have a fitted effect of over 65% in size
Glutathione peroxidase 1 (Homo sapiens), sequence (P07203 whole entry, looked up): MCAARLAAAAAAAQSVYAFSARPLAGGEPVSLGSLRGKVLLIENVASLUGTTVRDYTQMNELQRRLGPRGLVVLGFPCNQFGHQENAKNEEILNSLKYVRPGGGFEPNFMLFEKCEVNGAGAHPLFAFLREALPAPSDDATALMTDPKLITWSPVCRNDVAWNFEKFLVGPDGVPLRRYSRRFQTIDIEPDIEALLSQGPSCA
Summary of the method: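 GR-coupled readout: NADPH consumption tracked by fluorescence, ex 340/em 450 nm, at t=0 and after 15 min at RT. Final mix 10 nM GPX1, 1 mM GSH, 0.5 mM CHP, 0.5 mM NADPH, 100 nM GR, 0.01% BSA, following 30 min enzyme–compound preincubation.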

[16] = target: Phospholipid hydroperoxide glutathione peroxidase GPX4 (Homo sapiens) (UniProt P36969); experiment: Primary qHTS Assay for Inhibitors of Recombinant Selenoprotein Glutathione Peroxidase 4 (GPX4) (AID 1845192); conditions: outcome: dose series up to 50 µM unless noted; further: on the % scale 0 is the no-effect control and ±100 the full control effect; nearly all actives have a fitted effect of over 65% in size
Phospholipid hydroperoxide glutathione peroxidase GPX4 (Homo sapiens), sequence (P36969 whole entry, looked up): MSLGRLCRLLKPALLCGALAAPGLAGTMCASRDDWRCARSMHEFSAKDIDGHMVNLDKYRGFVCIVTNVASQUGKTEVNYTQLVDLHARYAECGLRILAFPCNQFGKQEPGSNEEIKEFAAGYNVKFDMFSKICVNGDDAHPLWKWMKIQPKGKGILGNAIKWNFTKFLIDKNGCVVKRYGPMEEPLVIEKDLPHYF
Summary of the method: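 Steps: GPX4 plus compound, 30 min RT; add GR/GSH/NADPH master mix; start with cumene hydroperoxide; read 340/450 nm fluorescence at 0 and 15 min. Finals were 200 nM GPX4, 1 mM GSH, 0.5 mM CHP, 0.5 mM NADPH, 100 nM GR.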

[17] = qHTS drug screen for cell cycle checkpoint inhibitors in PARPi-resistant BRCA-mutant ovarian cancer cell lines. (AID 1963452; calls by dose curve); conditions: PEO1/OlaR viability, CellTiter-Glo luminescence, 96 h, stronger effect = lower value
Summary of the method: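 PEO1, PEO4 and PEO1/OlaR ovarian cancer cells, 600 per well, exposed 96 h at 37C to a dilution series. Viability read by CellTiter-Glo luminescence, normalized to DMSO and empty wells; activity summarized as Z-AUC.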

[18] = qHTS assay to identify inhibitors of the type 1 interferon - major histocompatibility complex class I in skeletal muscle: Counter screen cell viability and HiBit confirmation (AID 1347412); conditions: iHSKM muscle cells + IFN-b, HiBiT or CellTiter-Glo, 24 h; for activity change, negative = inhibition: at 45.9 µM (top of the series); further: potency means the concentration at half of the fitted maximal effect; on activity change, negative = inhibition: on the % scale 0 is the no-effect control and ±100 the full control effect; on all read-outs here: nearly all actives have a fitted effect of over 60% in size
Summary of the method: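 CRISPR HLA-B*08:01-HiBit immortalized human myoblasts (C25cl48) stimulated with 4 ng/ml IFN-beta and compounds (12-point 1:3, top 46 uM final) for 24 h at 37 C. Duplicate plates read by HiBit lytic luminescence or CellTiter Glo ATP.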

[19] = measured here: PEO1 parental Z-AUC

Question: Which outcome [1] does the source give for `CNC(=O)[C@H]1O[C@@H](n2cnc3c(NCc4cccc(I)c4)ncnc32)[C@H](O)[C@H]1O` here?
Answer: The outcome was “inactive”.

Question: And the activity change, negative = inhibition ([2]; at 57.5 µM (top of the series))?
Answer: The activity change, negative = inhibition was 1.11% (inactive).

Question: And the max response ([2]; measured here: cell count channel max response)?
Answer: The max response was 54.7%.

Question: And the max response ([2]; measured here: lipid channel max response)?
Answer: Its max response is 56.8%.

Question: And the Potency [3]?
Answer: The Potency was “inactive”.

Question: And the Potency [4]?
Answer: Its Potency is “inactive”.

Question: And the outcome [5]?
Answer: Its outcome is “inactive”.

Question: What about the Potency [6] of the same compound?
Answer: Its Potency is “inactive”.

Question: And the Potency [7]?
Answer: The Potency was “inactive”.

Question: And the outcome [8]?
Answer: The outcome was “inactive”.

Question: And the Potency [9]?
Answer: Its Potency is “inactive”.

Question: And the outcome [10]?
Answer: The outcome was “inactive”.

Question: What about the outcome [11] of the same compound?
Answer: The outcome was “inactive”.

Question: And the outcome [12]?
Answer: The outcome was “inactive”.

Question: Which results are given for `CCN(CC)CCNC(=O)c1c(C)[nH]c(/C=C2/C(=O)Nc3ccc(-c4csc(-c5ccccc5)n4)cc32)c1C`?
Answer: Potency [13]: 7420 nM (active); Potency [14]: 5900 nM (active); Potency [15]: inactive; Potency [16]: inactive; Z-AUC [17]: 0.984 (inactive); Z-AUC [17, 19]: 0.413; Z-AUC ([17]; measured here: PEO4 Z-AUC): -0.34; Potency ([18]; Viability): 24900 nM (active)

Question: With `Cc1c(C(=O)Nc2ccc(Oc3ccnc4[nH]cc(-c5ccccc5)c34)c(F)c2)c(=O)n(-c2ccc(F)cc2)n1C` as the compound, how does the Potency [14] read?
Answer: The Potency was 1860 nM (active).

Question: And the Potency [15]?
Answer: The Potency was “inactive”.

Question: And the Potency [16]?
Answer: The Potency was “inactive”.

Question: And the Z-AUC [17]?
Answer: The Z-AUC was 0.886 (inactive).

Question: What about the Z-AUC [17, 19] of the same compound?
Answer: The Z-AUC was 0.825.

Question: And the Z-AUC ([17]; measured here: PEO4 Z-AUC)?
Answer: The Z-AUC was 0.513.

Question: What about the activity change, negative = inhibition ([18]; Viability) of the same compound?
Answer: Its activity change, negative = inhibition is -7.02% (inactive).

Question: Which results are given for `C[C@@H](Oc1ccc2[nH]nc(/C=C/c3cnn(CCO)c3)c2c1)c1c(Cl)cncc1Cl`?
Answer: Potency [13]: 833 nM (active); Potency [14]: 417 nM (active); Potency [15]: inactive; Z-AUC [17]: -1.01 (inactive); Z-AUC [17, 19]: -0.521; Z-AUC ([17]; measured here: PEO4 Z-AUC): -0.403; Potency ([18]; HiBiT): 557 nM (active)

Question: With `COc1cc(C(N)=O)ccc1NC(=O)[C@@H]1N[C@@H](CC(C)(C)C)[C@@]2(C(=O)Nc3cc(Cl)ccc32)[C@H]1c1cccc(Cl)c1F` as the compound, how does the Potency [13] read?
Answer: The Potency was 235 nM (active).

Question: What about the Potency [14] of the same compound?
Answer: Its Potency is 93.4 nM (active).

Question: What about the Potency [15] of the same compound?
Answer: The Potency was “inactive”.

Question: And the Z-AUC [17]?
Answer: Its Z-AUC is -0.18 (inactive).

Question: And the Z-AUC [17, 19]?
Answer: Its Z-AUC is -0.499.

Question: What about the Z-AUC ([17]; measured here: PEO4 Z-AUC) of the same compound?
Answer: Its Z-AUC is -0.498.

Question: What about the activity change, negative = inhibition ([18]; Viability) of the same compound?
Answer: Its activity change, negative = inhibition is -16.3% (inactive).

Question: Which results are given for `O=c1cc(N2CCOCC2)oc2c(-c3ccc4c(c3)OCCO4)csc12`?
Answer: Potency [13]: 590 nM (active); Potency [14]: 590 nM (active); Potency [15]: inactive; Potency [16]: inactive; Z-AUC [17]: -0.839 (inactive); Z-AUC [17, 19]: -0.602; Z-AUC ([17]; measured here: PEO4 Z-AUC): -0.553; Potency ([18]; HiBiT): 14000 nM (active)
